Assay results: PubChem BioAssay AID933 (National Center for Advancing Translational Sciences (NCATS), 2007)
Inconclusive results are not listed. A number with no mark means an inactive call. Activity calls are given as the source filed them. Calls follow the shape of the dose curve; as a rule, active = well fitted activation curve with a large enough effect in the signal ratio, with a control signal flat; inconclusive = small, poorly fitted or top-dose-only effect, or a change in a side signal; inactive = flat fitted curve, though single readings scatter; the % refers to the signal ratio.

Molecular target: Thyrotropin receptor (Homo sapiens) (UniProt P16473)
Sequence (P16473 whole entry, looked up): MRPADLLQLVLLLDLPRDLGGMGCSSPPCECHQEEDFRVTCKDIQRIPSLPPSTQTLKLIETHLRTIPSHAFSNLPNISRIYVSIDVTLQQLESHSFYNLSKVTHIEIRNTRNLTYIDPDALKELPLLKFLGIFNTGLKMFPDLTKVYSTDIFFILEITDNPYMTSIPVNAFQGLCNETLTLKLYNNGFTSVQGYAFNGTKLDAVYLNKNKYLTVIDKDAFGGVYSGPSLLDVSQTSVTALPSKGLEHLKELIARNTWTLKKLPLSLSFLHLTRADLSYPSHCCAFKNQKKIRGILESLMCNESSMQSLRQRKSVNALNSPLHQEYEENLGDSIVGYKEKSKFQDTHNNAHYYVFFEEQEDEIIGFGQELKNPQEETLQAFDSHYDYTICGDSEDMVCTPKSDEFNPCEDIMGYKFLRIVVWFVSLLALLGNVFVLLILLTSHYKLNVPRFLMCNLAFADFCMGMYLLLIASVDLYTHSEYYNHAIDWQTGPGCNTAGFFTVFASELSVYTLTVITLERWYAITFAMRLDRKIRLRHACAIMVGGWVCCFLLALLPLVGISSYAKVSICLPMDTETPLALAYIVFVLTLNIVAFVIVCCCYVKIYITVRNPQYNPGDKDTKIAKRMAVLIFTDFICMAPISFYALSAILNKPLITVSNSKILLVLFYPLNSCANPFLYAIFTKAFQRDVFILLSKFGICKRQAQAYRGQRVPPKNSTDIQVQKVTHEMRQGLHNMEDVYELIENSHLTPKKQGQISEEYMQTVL
Experiment: Secondary Concentration-Response Assay for Agonists of the Thyroid Stimulating Hormone Receptor: HTRF Activity Detection; as to activation: % of control where 0% means no effect
Settings: HEK293-TSHR cells, cAMP HTRF ratio, 30 min; series mostly up to 91.7 µM; activation: at the top concentration
How it was run: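 cAMP accumulation was detected by antibody-based HTRF, excitation 330 nm, emissions 615 and 660 nm. Compounds acted for 30 min at room temperature on stably TSHR-transfected HEK 293 cells, with phosphodiesterase inhibitor RO 20-1724 (100 uM) in the medium.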
Potency is read from the fitted curve at half-maximal effect.

Going from `CC(=O)Nc1ccc(OCc2cccc(-c3nc4ccccc4c(=O)n3Cc3ccco3)c2)cc1` to `COc1ccc(CN(Cc2ccccc2)C(=O)c2ccno2)cc1COc1ccc(NC(C)=O)cc1`, the “activation” value rises from 6.74% to 29.6%.

Compared with `COc1ccc(C2Nc3ccccc3C(=O)N2c2ccc(Cl)cc2)cc1COc1ccc(NC(C)=O)cc1` (stereo not given), `COc1ccc(C2Nc3ccccc3C(=O)N2c2ccc(F)cc2)cc1COc1ccc(NC(C)=O)cc1` (stereo not given) is lower in “activation” value: 8.76% for the first, 7.79% for the second.

Going from `COc1ccc(C2Nc3ccccc3C(=O)N2Cc2ccccc2)cc1COc1ccc([N+](=O)[O-])c(C)c1` (stereo not given) to `COc1ccc(C2Nc3ccccc3C(=O)N2Cc2ccccc2)cc1COc1ccc(Cl)cc1` (stereo not given), the “activation” value rises from 1.38% to 15.5%.

Compared with `COc1ccc(C2Nc3ccccc3C(=O)N2Cc2ccccc2)cc1Oc1ccc(NC(C)=O)cc1` (stereo not given), `COc1ccc(C2Nc3ccccc3C(=O)N2Cc2ccccc2Cl)cc1COc1ccc(NC(C)=O)cc1` (stereo not given) is higher in “activation” value: 7.11% for the first, 10.2% for the second.

First: O=C1c2ccccc2NC(c2ccc(F)cc2)N1Cc1ccco1 (stereo not given)
Second: Cc1ccc(C2Nc3ccccc3C(=O)N2Cc2ccco2)cc1 (stereo not given)
The “activation” value of the first is higher: 1.15% for the first, 0.603% for the second.

Compared with `COc1ccc(C2Nc3ccccc3C(=O)N2Cc2ccccc2)cc1COc1ccccc1OC` (stereo not given), `O=C1c2ccccc2NC(c2ccc(OCc3ccccc3)c(OCc3ccccc3)c2)N1Cc1ccco1` (stereo not given) is lower in “activation” value: 15.1% for the first, 1.04% for the second.

Going from `CCOc1cc(C2Nc3ccccc3C(=O)N2Cc2ccco2)ccc1O` (stereo not given) to `O=C1c2ccccc2NC(c2cccc(O)c2)N1Cc1ccco1` (stereo not given), the “activation” value falls from 2.52% to 1.32%.

Compared with `O=C1C2C3CCCC3=C3CCCC3C2C(=O)N1c1ccc(F)cc1` (stereo not given), `CCN(CC)CCN1C(=O)c2ccccc2NC1c1ccc(F)cc1` (stereo not given) is lower in “activation” value: 3.38% for the first, 0.986% for the second.

First: CCOC(=O)COc1c(OC)cc(Cl)cc1C1Nc2ccccc2C(=O)N1c1cccc(C)c1 (stereo not given)
Second: COc1ccc(C2Nc3ccccc3C(=O)N2c2ccc(Cl)cc2)cc1Cn1cc([N+](=O)[O-])cn1 (stereo not given)
The “activation” value of the first is higher: 0.521% for the first, 0.476% for the second.

First: CC(NC(=O)COC(=O)c1ccco1)C12CC3CC(CC(C3)C1)C2 (stereo not given)
Second: O=C(c1cc(Br)ccc1O)N(Cc1ccco1)Cc1cccs1
The “activation” value of the first is lower: 0.512% for the first, 6.91% for the second.

Going from `COc1ccc(N(C)S(=O)(=O)c2cccc(C(=O)NC3=NCCS3)c2)cc1` to `CCOc1ccc(N(CC(=O)NCc2cccs2)S(=O)(=O)c2c(C)noc2C)cc1`, the activation falls from 1.29% [at 0.00035 µM] to -0.0859% [at 0.00035 µM].

Compared with `O=C(COC(=O)C1c2ccccc2Oc2ccccc21)Nc1ccc2c(c1)OCO2`, `CN1C(=O)N(C)C2(c3ccccc3)Nn3c(s/c(=C/c4ccco4)c3=O)=NC12c1ccccc1` (stereo not given) is higher in activation: 0.151% [at 0.00035 µM] for the first, 0.345% [at 0.00035 µM] for the second.

First: CCS(=O)(=O)N1CCN(C(C)CCc2ccccc2)CC1 (stereo not given)
Second: COc1ccc(-c2cc(C(F)(F)F)nc(SCCC(=O)N3CCOCC3)n2)cc1
The activation of the first is higher: 0.972% [at 0.00035 µM] for the first, 0.123% [at 0.00035 µM] for the second.

Going from `COC(=O)CNC(=O)C12CC3(C)CC(C)(CC(C)(C3)C1)C2` to `O=C(CN1C(=O)NC2(CCCCC2)C1=O)NCCC1=CCCCC1`, the activation rises from 0.274% [at 0.00035 µM] to 1.34% [at 0.00035 µM].

`O=C(COC(=O)C12CC3CC(CC(Cl)(C3)C1)C2)NCc1ccco1` was tested, and the Potency was 14.1 µM (active).
`COc1ccc(C2Nc3ccccc3C(=O)N2Cc2ccco2)cc1COc1ccc(NC(C)=O)cc1` (stereo not given) was tested, and the Potency was 15.8 µM (active).
For `COc1ccc(CN(Cc2ccccc2)C(=O)c2ccccc2N)cc1COc1ccc(NC(C)=O)cc1`, the Potency was 25.1 µM (active).
For `COc1ccc(C(=O)N(Cc2ccccc2)Cc2ccccc2)c(O)c1`, the Potency was 25.1 µM (active).
`COc1ccc(CN(Cc2ccccc2)C(=O)c2ccc(OC)cc2O)cc1` was tested, and the Potency was 31.6 µM (active).
In the case of `COc1ccc(C2Nc3ccc(NC(=O)COC(C)=O)cc3C(=O)N2Cc2ccccc2)cc1COc1ccc(NC(C)=O)cc1` (stereo not given), the Potency is reported as 8.91 µM (active).
In the case of `COc1ccc(C(=O)N(Cc2cccs2)Cc2cccs2)c(O)c1`, the Potency is reported as 15.8 µM (active).
